In the supplement of paper PMC10670038:
± gives the standard deviation of the averaged measurements. Over roughly 2,000 compounds, “relative cell viability vs DMSO, compound + 0.2 uM CuET” has its median near 1; the lowest 2% begin near 0.25. What follows is part of a selection rich in the lowest values, with near analogues and random picks from the rest.

tested on: TE10; experiment: relative cell viability vs DMSO, compound + 0.2 uM CuET (fraction); TE10 is an esophageal squamous carcinoma line; higher = less cytotoxic; conditions: 2 µM; co-treatment: CuET (bis(diethyldithiocarbamate)copper) 0.2 uM; 48 h
Protocol: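 TE10 ESCC cells (1,000/well, 384-well plates) were treated with Selleck bioactive library compounds at 2 uM combined with 0.2 uM CuET (copper diethyldithiocarbamate) for 48 h. Viability was read by CellTiter-Glo and expressed relative to DMSO wells. Two technical replicates (A, B).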

SMILES	relative cell viability
COc1cc2c(cc1NS(=O)(=O)c1ccc(Br)cc1C)n(C)c(=O)n2C	1.17 ± 0.15
CCCC(=O)Nc1cccc(NC(=O)c2ccccc2Br)c1	1.01 ± 0.16
O=C(O)CCNc1cc(N2CCc3ccccc3CC2)nc(-c2ccccn2)n1	0.765 ± 0.0059
CNc1nc(Nc2cnn(C3CCN(C4COC4)CC3F)c2Cl)ncc1C(F)(F)F (stereo not drawn)	1.195 ± 0.0015
Nc1cccc(-c2cc3c(Oc4cccc(O)c4)ncnc3[nH]2)c1	0.976 ± 0.062
c1cc(-c2cnn3cc(-c4ccc(N5CCNCC5)cc4)cnc23)c2cccnc2c1	0.182 ± 0.0055
CC(C)Oc1ccc(-c2cnc3c(-c4ccnc5ccccc45)cnn3c2)cc1	1.15 ± 0.088
COc1ccc(-c2cnc3c(-c4cccc5ncccc45)cnn3c2)cc1	1.17 ± 0.13
Cc1c(C(=O)Nc2ccc(N3C[C@@H](C)O[C@@H](C)C3)nc2)cccc1-c1ccc(OC(F)(F)F)cc1 [LDE225 (NVP-LDE225,Erismodegib)]	0.714 ± 0.081
COc1ccc(C[C@H](N)C(=O)N[C@H]2[C@@H](O)[C@H](n3cnc4c(N(C)C)ncnc43)O[C@@H]2CO)cc1 [Puromycin 2HCl]	0.249 ± 0.0061
COc1nc(N)nc2c1ncn2[C@@H]1O[C@H](CO)[C@@H](O)[C@@H]1O [Nelarabine]	1.21 ± 0.043
CNc1ncnc2c1ncn2[C@@H]1O[C@H](CO)[C@@H](O)[C@H]1O [N6-methyladenosine (m6A)]	1.06 ± 0.23
Nc1nonc1C(=Nc1ccc(F)c(Cl)c1)NO	1.15 ± 0.14
O=C(Nc1cc2cc[nH]c2cn1)c1ccccc1	0.3986 ± 0.0004
CS(=O)(=O)N1CCN(Cc2cc3nc(-c4cccc5[nH]ncc45)nc(N4CCOCC4)c3s2)CC1	0.68 ± 0.0074
Cc1c(CN2CCN(C(=O)[C@H](C)O)CC2)sc2c(N3CCOCC3)nc(-c3cnc(N)nc3)nc12	0.495 ± 0.091
COc1ccc(-c2nc(N3CCOCC3)c3sc(CN(C)c4ncc(C(=O)NO)cn4)cc3n2)cn1	0.1569 ± 0.00068
NCCCC[C@@H]1NC(=O)[C@@H](Cc2ccc(O)cc2)NC(=O)[C@H](CC(=O)O)NC(=O)CNC(=O)[C@H](CCCN=C(N)N)NC1=O [Cyclo(RGDyK)]	1.19 ± 0.27
O=C(O)c1ccc(N2C(=O)C(=Cc3ccc(-c4ccc([N+](=O)[O-])cc4)o3)C=C2c2ccccc2)cc1	1.1 ± 0.22
Cc1cc(Cl)ccc1OCCCC(=O)NO [Droxinostat]	0.997 ± 0.063
O=C(CCCCCCC(=O)Nc1ccccc1)NO [Vorinostat (SAHA, MK0683)]	0.473 ± 0.055
Cc1cc(C)cc(C(=O)NOCCCCCC(=O)NO)c1	0.23 ± 0.02
C[C@H](O)[C@H](O)[C@@H](O)[C@@H](O)C=O [L-(+)-Rhamnose Monohydrate]	1.15 ± 0.046
